Bioassay records: PubChem, National Center for Advancing Translational Sciences (NCATS)
Most compounds without a hit are left out; they make up all but 21% or so of the library.
NS1 function inh = qHTS Assay for Inhibitors of Influenza NS1 Protein Function; actives 0.4% (n = 270,000); Potency, µM (series often up to 46.1 µM); AID 2326, 2010; calls by dose curve; further: actives are rising curves; nearly all actives have a fitted effect of over 50% in size
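Recovery from NS1-induced slow growth read by OD600 in budding yeast switched to galactose assay medium (pH 6.0, -URA) at 1:100 dilution. Compound 23 nl per well; the matching strain lacking NS1 serves as control.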
Sm TGR inh = qHTS Assay for the Inhibitors of Schistosoma Mansoni Peroxiredoxins; Schistosoma mansoni thioredoxin glutathione reductase (TGR), Q962Y6; purified TGR, DTNB reduction, TNB absorbance 405 nm; Potency, µM (highest dose often 114 µM), hits mostly inhibitors; actives 3% (n = 360,000); AID 485364, 2010; further: nearly all actives have a fitted effect of over 60% in size
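Kinetic colorimetric format: TGR-catalysed, NADPH-driven DTNB reduction monitored via TNB absorbance. Enzyme dispensed at 20 nM; compound exposure 15 min at room temperature before reaction start.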
CHX counter = Cycloheximide Counterscreen for Small Molecule Inhibitors of Shiga Toxin; cell reporter, cycloheximide protein synthesis inhibition counterscreen; max response, %; actives 12% (n = 300,000); in the data active means max response mostly above about 13%, no sharp cut-off; inactive means mostly below about 14%; further: read at 38.3 µM for the half of the compounds with a filed dose
Pf growth 48h = Primary qHTS for delayed death inhibitors of the malarial parasite plastid, 48 hour incubation; P. falciparum luciferase growth in erythrocytes, 48 h; Potency, µM (top dose mostly 28.7 µM), usual class: inhibitors; actives 5.9% (n = 310,000)
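Parasite viability was followed by luminescence of a genomically integrated firefly luciferase. Cultures held 0.1% parasitemia at 2% hematocrit (final), incubated under 5% CO2 at 37 C.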
Shiga toxin inh = A qHTS for Small Molecule Inhibitors of Shiga Toxin | Vero cells, Shiga toxin protein synthesis inhibition reporter | inhibition, % at 38.7 µM | AID 2315, 2010 | actives 9.2% (n = 290,000); in the data active means inhibition mostly above about 28%, no sharp cut-off; inactive means mostly below about 43%
Pf growth 96h = Primary qHTS for delayed death inhibitors of the malarial parasite plastid, 96 hour incubation | P. falciparum luciferase reporter growth, 96 h | Potency, µM (doses to about 28.7 µM), actives largely listed as inhibitors | actives 6.9% (n = 320,000) | AID 504834, 2011
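P. falciparum expressing integrated firefly luciferase, in erythrocytes at 2% hematocrit, 0.05% parasitemia, incubated with compounds 96 h at 37 C, 5% CO2. Growth inhibition read as loss of luminescence; two-generation exposure targets delayed-death apicoplast inhibitors.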
Of the large screens only hits and unclear results are named; the others gave an inactive call. Unless noted, the call rests on the fitted dose curve; in most records, active means well fitted curve in the direction sought with a large enough effect; inconclusive means small, poorly fitted or top-dose-only effect, or another doubt; inactive means no such curve, though single readings can be large; an effect the other way counts as inactive or inconclusive.

O=C(c1ccc2c(c1)N(Cc1cccc(Cl)c1)C(=O)c1ccccc1S2(=O)=O)N1CCCC1	none (no result: NS1 function inh, CHX counter, Pf growth 48h, Shiga toxin inh, Pf growth 96h)
O=C(Nc1cccc(S(=O)(=O)N2CCCCC2)c1)c1ccc([N+](=O)[O-])o1	CHX counter 29, Pf growth 48h inconclusive, Pf growth 96h 9.3µM (no result: NS1 function inh)
CNC(=O)/C(C#N)=C/c1ccc(-c2nc3ccccc3s2)o1	CHX counter 42.5, Shiga toxin inh 54.9
Cc1ccc(-c2nc3sc(CCNC(=O)c4ccc(Br)o4)c(C)n3n2)cc1	none (no result: NS1 function inh, CHX counter, Pf growth 48h, Shiga toxin inh, Pf growth 96h)
CCOC1=C/C(=C/c2c(N)n3nc(-c4ccccc4)sc3nc2=O)C=CC1=O	Pf growth 48h inconclusive (no result: Sm TGR inh)
N#C/C(=C\c1ccc(-c2nc3ccccc3s2)o1)C(N)=O	CHX counter 38.5, Shiga toxin inh 50.2
O=C(c1cc(-c2cccs2)on1)N1CCN(C(c2ccccc2)c2ccccc2)CC1	Pf growth 48h 6.6µM
Cc1csc(NC(=O)CCNC(=O)c2ccc([N+](=O)[O-])cc2)n1	Pf growth 96h inconclusive
CCc1nnc(N/N=C/c2cc(Br)c(O)cc2O)n1N	Sm TGR inh 35µM, CHX counter 13, Pf growth 48h inconclusive, Shiga toxin inh 24
CC(C)NC(=O)c1ccc(N2CCOCC2)nc1	none (no result: Pf growth 48h)
Cc1cc(Cl)ccc1NC(=S)Nc1cccnc1	Sm TGR inh 18µM
Cc1nc([N+](=O)[O-])cn1CC(O)c1ccccc1 (stereo unspecified)	none
N#C/C(=C\c1ccccc1[N+](=O)[O-])C(=O)NCc1ccccc1	Pf growth 48h 15µM, Pf growth 96h inconclusive
O=C(c1ccc2c(c1)N(Cc1ccc(Cl)cc1)C(=O)c1ccccc1S2=O)N1CCCCC1 (stereo unspecified)	none (no result: NS1 function inh, CHX counter, Pf growth 48h, Shiga toxin inh, Pf growth 96h)
CC1=C(C(=O)Nc2ccccc2C)C(c2cccs2)n2nc(SCc3ccccc3)nc2N1 (stereo unspecified)	none (no result: NS1 function inh, CHX counter, Pf growth 48h, Shiga toxin inh, Pf growth 96h)
CCCc1cc(C(=O)N2CCN(C(c3ccccc3)c3ccccc3)CC2)no1	Pf growth 48h 12µM, Pf growth 96h inconclusive
Cc1cc(-n2c(C)cc(C(=S)N3CCOCC3)c2C)ccc1Br	Pf growth 48h inconclusive, Pf growth 96h inconclusive
O=C(c1cc(-c2ccccc2)on1)N1CCN(Cc2ccc3c(c2)OCO3)CC1	Pf growth 96h inconclusive
Cc1ccc(C)c(NC(=S)NC(NC(=O)OCc2ccccc2)C(Cl)(Cl)Cl)c1 (stereo unspecified)	Pf growth 48h inconclusive, Pf growth 96h 9.3µM
CCOC(=O)c1cccc(NC(=O)CSc2cc(=O)n(C)c3ccccc23)c1	none (no result: NS1 function inh, CHX counter, Pf growth 48h, Shiga toxin inh, Pf growth 96h)
O=C(CS(=O)(=O)c1cccc2nsnc12)NCc1ccccc1Cl	none (no result: NS1 function inh, CHX counter, Pf growth 48h, Shiga toxin inh, Pf growth 96h)
COc1ccc(Cl)cc1NC(=O)CSC1=NN2CCCC(=O)N=C2S1	none
COc1ccc(OC)c(NC(=O)Cn2c(-c3ccc(Cl)cc3)noc2=O)c1	Pf growth 48h 4.15µM
CCOc1ccc(S(=O)(=O)Nc2ccc(C(=O)NN)cc2)cc1	none
COc1ccc(OC)c(NS(=O)(=O)c2ccc(-c3coc(C)n3)cc2)c1	none
O=C(CN1C(=O)NC2(CCCCCCC2)C1=O)NCc1ccc2c(c1)OCO2	Pf growth 96h inconclusive (no result: Pf growth 48h)
Oc1cc(Nc2cccnc2)cc2cccnc12	Pf growth 48h 10µM, Pf growth 96h 4.1µM (no result: NS1 function inh, CHX counter, Shiga toxin inh)
CCN(CC)c1cc2c(cc1F)c(=O)c(S(=O)(=O)c1ccc(C)cc1)cn2Cc1ccc(F)cc1	none (no result: NS1 function inh, CHX counter, Pf growth 48h, Shiga toxin inh, Pf growth 96h)
COc1ccc2c(c1)nc(SCC(=O)C(C)(C)C)n2C	none
Cc1ccc2c(c1)C(=O)OC1(O)C3C4C=CC(C4)C3C(=O)N21 (stereo unspecified)	none
N/C(=N\OC(=O)c1ccc(Cl)cc1)c1[nH]ncc1Br	CHX counter 64, Shiga toxin inh 95
CC(=O)c1c(C)[nH]c(C(=O)COc2cc(C)ccc2C(C)C)c1C	Pf growth 96h 4.7µM (no result: Pf growth 48h)
COC(=O)c1sc2ccccc2c1N	CHX counter 32, Shiga toxin inh 60, Pf growth 96h inconclusive
COc1ccc(Nc2cc(O)c3ncccc3c2)cc1	Pf growth 48h 0.47µM, Pf growth 96h 0.41µM (no result: NS1 function inh, CHX counter, Shiga toxin inh)
CC(=O)Nc1nc(-c2cccs2)cs1	CHX counter 23
Cc1ccccc1NP(=O)(c1ccccc1)c1nc2ccccc2s1 (stereo unspecified)	Pf growth 48h inconclusive (no result: NS1 function inh)
COc1ccc(CCNC(=O)Cc2c(C)c3cc4c(C(C)(C)C)coc4c(C)c3oc2=O)cc1OC	none (no result: NS1 function inh, CHX counter, Pf growth 48h, Shiga toxin inh, Pf growth 96h)
COc1ccc(C(NC(=O)N2CC(C)OC(C)C2)C(Cl)(Cl)Cl)cc1F (stereo unspecified)	Pf growth 48h 13µM, Pf growth 96h 3.3µM
CCOC(=O)c1c(-c2ccc(OC)cc2)oc2cc(Br)c(O)cc12	Pf growth 48h inconclusive, Pf growth 96h inconclusive
Cn1c(=O)c(=O)n(C)c2cc(S(=O)(=O)Nc3ccc4c(c3)OCCO4)ccc21	CHX counter 61.6, Pf growth 48h 3.29µM, Shiga toxin inh 115.2
O=S(=O)(/C=C/c1ccccc1)N1CCN(c2nc(-c3ccccc3)nc3ccccc23)CC1	Pf growth 48h inconclusive, Pf growth 96h 12µM (no result: NS1 function inh)
CCOC(=O)c1[nH]c(C)c(CCC(=O)NCc2ccc(N(C)C)cc2)c1C	none (no result: NS1 function inh, CHX counter, Pf growth 48h, Shiga toxin inh, Pf growth 96h)
COc1cccc(C(c2sc3nc(-c4ccco4)nn3c2O)N2CCC(C)CC2)c1 (stereo unspecified)	none (no result: NS1 function inh, CHX counter, Pf growth 48h, Shiga toxin inh, Pf growth 96h)
C=CCn1c(SCC(=O)Nc2ccc(S(N)(=O)=O)cc2)nnc1-c1cnccn1	Pf growth 96h inconclusive
c1ccc2nc(C3=NCCN3)ccc2c1	none (no result: Sm TGR inh, CHX counter, Pf growth 48h, Shiga toxin inh, Pf growth 96h)
CSc1ccc(CCNC(=O)Cn2c(C)c3cnn(-c4ccccc4)c(=O)c3c2C)cc1	none (no result: NS1 function inh, CHX counter, Pf growth 48h, Shiga toxin inh, Pf growth 96h)
Cc1ccc(NC(=O)/C(C#N)=C/c2ccsc2)c(C)c1	CHX counter 43, Pf growth 48h inconclusive, Shiga toxin inh 102, Pf growth 96h inconclusive
O=C(CCC(=O)NC1CCCCC1)Nc1cccnc1	none
N#Cc1ccccc1S(=O)(=O)N1CCN(c2nc(-c3cccnc3)nc3ccccc23)CC1	Pf growth 48h 9.3µM, Pf growth 96h 4.7µM (no result: NS1 function inh, CHX counter, Shiga toxin inh)
NC(=O)NC(CC(=O)NCCc1ccc(S(N)(=O)=O)cc1)c1ccccc1Cl (stereo unspecified)	none
CC(=O)c1ccc(N2CCN(c3ncnc4c3cnn4-c3cc(Cl)ccc3C)CC2)cc1	none (no result: NS1 function inh, CHX counter, Pf growth 48h, Shiga toxin inh, Pf growth 96h)
CC1CN(C)C(C)C/C1=N\Oc1ccc([N+](=O)[O-])cc1 (stereo unspecified)	Pf growth 96h 1µM
Cc1cc2c3c(c1)C(C)(c1ccccc1)CC(C)(C)N3C(=O)C21C(C#N)=C(N)OC2=C1C(=O)CC(C)(C)C2 (stereo unspecified)	Pf growth 96h 1.9µM (no result: Pf growth 48h)
N#C/C(=C\C=C\c1ccccc1[N+](=O)[O-])C(=O)NCc1ccccc1	CHX counter 31, Pf growth 48h 3.7µM, Pf growth 96h 1.9µM
CCN(CC(=O)O)C(=O)c1cccnc1	none (no result: Sm TGR inh, CHX counter, Pf growth 48h, Shiga toxin inh, Pf growth 96h)
CCCCC(=O)OCC(=O)c1[nH]c(C)c(C(C)=O)c1C	CHX counter 39, Shiga toxin inh 66, Pf growth 96h inconclusive (no result: NS1 function inh)
Oc1cc(Nc2ccncc2)cc2cccnc12	Pf growth 48h 12µM, Pf growth 96h inconclusive (no result: NS1 function inh, CHX counter, Shiga toxin inh)
CCC(O)c1cc2c(cc1NC(=O)c1cccc(Br)c1)OCCO2 (stereo unspecified)	none (no result: NS1 function inh, CHX counter, Pf growth 48h, Shiga toxin inh, Pf growth 96h)
